From PubChem BioAssay (NCATS)
“And” between values parts separate entries of the source, which are not always exact repeats. Identical values can stand only once. The source made the active and inactive calls. Unless noted, the call rests on the fitted dose curve.

What was measured:
[1] = qHTS for Inhibitors of ATXN expression: Validation of Cytotoxic Assay (AID 588349; active means well fitted curve in the direction sought with a large enough effect; inconclusive means small, poorly fitted or top-dose-only effect, or another doubt; inactive means no such curve, though single readings can be large; an effect the other way counts as inactive or inconclusive; further: potency means the concentration at half of the fitted maximal effect); details: cytotoxicity counter-screen for ATXN expression inhibitors, cell viability; series mostly up to 57.1 µM
Procedure, shortened: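 HEK293 cells treated with titrated compound for 72 hr at 37 degrees C; viability read as intracellular ATP by CellTiter Glo luminescence.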

[2] = biological target: Ubiquitin carboxyl-terminal hydrolase 1 (Homo sapiens) (UniProt O94782); assay: Inhibitors of USP1/UAF1: Pilot qHTS (AID 504865; active means well fitted curve in the direction sought with a large enough effect; inconclusive means small, poorly fitted or top-dose-only effect, or another doubt; inactive means no such curve, though single readings can be large; an effect the other way counts as inactive or inconclusive;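 further: rhodamine fluorescence freed from ubiquitin-rhodamine substrate followed over time; top concentration of the series differs between compounds; on the % scale 0 is the no-effect control and ±100 the full control effect; nearly all actives have a fitted effect of over 35% in size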); details: purified USP1/UAF1, Ub-rhodamine cleavage fluorescence; series mostly up to 114 µM
Procedure, shortened: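 In 50mM HEPES pH 7.8 containing 0.5mM EDTA, 1mM TCEP, 0.1 mg/ml BSA and 0.01% Tween-20, 1nM USP1/UAF1 is exposed to compound for 15 min, then Ub-Rho (150nM final) is added and fluorescence is read over time.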

[3] = biological target: Estrogen receptor (Homo sapiens) (UniProt P03372); assay: qHTS assay for small molecule antagonists of estrogen receptor alpha signaling (AID 588513; active means well fitted curve in the direction sought with a large enough effect in the signal ratio, with a control signal flat, not every such curve was filed as active; inconclusive means small, poorly fitted or top-dose-only effect, or effect the other way, or a change in a side signal; inactive means no such curve, though single readings can be large or run the other way; the % refers to the signal ratio; further: potency means the concentration at half of the fitted maximal effect); details: ER-alpha-UAS-bla HEK293, beta-lactamase ratio, antagonist mode; series mostly up to 76.9 µM
Procedure, shortened: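 Fluorescence from CCF4 substrate after 2 h at room temperature gave reporter activity; cells had been exposed to compound and 0.5nM 17-beta-estradiol for 18 h at 37 C. Hill-equation fitting yielded IC50 and maximal response.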

[4] = biological target: Estrogen receptor (Homo sapiens) (UniProt P03372); assay: qHTS assay for small molecule agonists of estrogen receptor alpha signaling (AID 588514); details: ER-alpha-UAS-bla HEK293, beta-lactamase ratio, 18 h; series mostly up to 76.8 µM;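 further: 0% = vehicle only and 100% = reference agonist; nearly all actives have a fitted effect of over 70% in size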
Procedure, shortened: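 ER-alpha-UAS-bla GripTite HEK293 cells, 5000/well in 2% charcoal/dextran-stripped FBS medium, treated with compound titrations 18 h at 37 C. CCF4 beta-lactamase read by fluorescence after 2 h RT; normalised to 20 nM 17-beta-estradiol (100%) and DMSO (0%), Hill fit for EC50 and efficacy.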

[5] = biological target: Glucocorticoid receptor (Homo sapiens) (UniProt P04150); assay: qHTS assay for small molecule agonists of glucocorticoid receptor signaling (AID 588532; active means well fitted curve in the direction sought with a large enough effect in the signal ratio, with a control signal flat; inconclusive means small, poorly fitted or top-dose-only effect, or a change in a side signal; inactive means no such curve, though single readings can be large or run the other way; the % refers to the signal ratio;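 further: 100% = dexamethasone at 0.1 µM and 0% = DMSO only wells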); details: HeLa MMTV-bla, beta-lactamase ratio, agonist, 18 h; stronger effect = higher value; percent of dexamethasone control, DMSO zero
Procedure, shortened: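 Quantitative HTS using CellSensor MMTV-bla HeLa cells in charcoal/dextran-treated serum; compounds tested up to 92 uM. After 18 h at 37 C, CCF4 dye reported reporter induction.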

[6] = biological target: Glucocorticoid receptor (Homo sapiens) (UniProt P04150); assay: qHTS assay for small molecule antagonists of glucocorticoid receptor signaling (AID 588533; active means well fitted inhibition curve with a large enough effect in the signal ratio, with a control signal flat, not every such curve was filed as active; inconclusive means small, poorly fitted or top-dose-only effect, or effect the other way, or a change in a side signal; the % refers to the signal ratio;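 further: cells stimulated with 2 nM dexamethasone as agonist; on the % scale 0 is the no-effect control and ±100 the full control effect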); details: HeLa MMTV-bla, GRE beta-lactamase ratio, antagonist mode, 18 h; series mostly up to 76.8 µM
Procedure, shortened: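 Antagonist-mode qHTS: compound titrations added to GRE-bla HeLa cells, then dexamethasone 2 nM final; 18 h, 37 C. CCF4 FRET fluorescence normalized to dexamethasone and DMSO; IC50 from Hill fit.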

[7] = biological target: Peroxisome proliferator-activated receptor gamma (Homo sapiens) (UniProt P37231); assay: qHTS assay for small molecule agonists of peroxisome proliferator-activated receptor gamma signaling (AID 588536; active means well fitted curve in the direction sought with a large enough effect in the signal ratio, with a control signal flat, not every such curve was filed as active; inconclusive means small, poorly fitted or top-dose-only effect, or effect the other way, or a change in a side signal; inactive means no such curve, though single readings can be large or run the other way; the % refers to the signal ratio;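 further: 0% = DMSO basal wells and 100% = rosiglitazone at 2 µM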); details: HEK293 PPARg-UAS-bla, beta-lactamase ratio, 16 h, percent of rosiglitazone response, DMSO as zero; series mostly up to 76.7 µM
Procedure, shortened: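 PPAR-gamma-UAS-bla HEK293 cells in medium with 1% charcoal/dextran-treated FBS were exposed to compounds for 16 h at 37 C. Beta-lactamase activity was read with CCF4 substrate (405 nm excitation, 460/530 nm emission).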

[8] = biological target: Peroxisome proliferator-activated receptor gamma (Homo sapiens) (UniProt P37231); assay: qHTS assay for small molecule antagonists of peroxisome proliferator-activated receptor gamma signaling (AID 588537; active means well fitted inhibition curve with a large enough effect in the signal ratio, with a control signal flat, not every such curve was filed as active; inconclusive means small, poorly fitted or top-dose-only effect, or effect the other way, or a change in a side signal; the % refers to the signal ratio;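 further: reporter cells co-stimulated with 50 nM rosiglitazone agonist during compound treatment; % of control where 0% means no effect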); details: HEK293 PPARg-UAS-bla, beta-lactamase ratio, antagonist mode; series mostly up to 76.8 µM
Procedure, shortened: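 Antagonist mode, beta-lactamase reporter in HEK293; charcoal/dextran FBS 1%; 3000 cells/well, 37 C 6-6.5 h; cpd titration + rosiglitazone 50 nM final, 16 h 37 C; CCF4, 2 h RT; 460/530 nm; Hill fit → IC50, efficacy.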

[9] = biological target: Vitamin D3 receptor (Homo sapiens) (UniProt P11473); assay: qHTS assay for small molecule agonists of vitamin D receptor signaling (AID 588543); details: HEK293T VDR-UAS-bla, beta-lactamase ratio, 16 h; series mostly up to 76.8 µM;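 further: 0% = DMSO basal and 100% = reference agonist control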
Procedure, shortened: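 Reporter cells (HEK293T, VDR-UAS-bla) were seeded in medium with 2% charcoal-stripped serum and incubated 5 h, then compounds in concentration series were added for 16 h at 37 °C. Stimulation was scaled between DMSO basal and 50 nM 1α,25-dihydroxyvitamin D3.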

[10] = qHTS assay for small molecule agonists of retinoid X receptor alpha signaling (AID 588544); details: HEK293T RXRa-UAS-bla, beta-lactamase reporter, 18 h; 530 nm emission;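 on activation: 0% = DMSO basal wells and 100% = reference agonist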
[11] = biological target: Retinoic acid receptor RXR-alpha (Homo sapiens) (UniProt P19793); assay: as above; details: HEK293T RXRa-UAS-bla, beta-lactamase reporter, 18 h; series mostly up to 76.7 µM
[12] = qHTS assay for small molecule antagonists of retinoid X receptor alpha signaling (AID 588546); details: HEK293T RXRa-UAS-bla, beta-lactamase ratio, antagonist mode; measured here: W530 green channel, cytotoxicity proxy;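 further: cells stimulated with 9-cis-retinoic acid as agonist; on the % scale 0 is the no-effect control and ±100 the full control effect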
Procedure, shortened: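 Beta-lactamase reporter inhibition, read as CCF4 fluorescence ratio (ex 405, em 460/530 nm) after 2 h at RT. HEK293T UAS-bla cells, 2500/well, were stimulated with 9-cis-RA at 500 or 100 nM final alongside test compound for 18 h at 37 C.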

[13] = biological target: Androgen receptor (Homo sapiens) (UniProt P10275); assay: qHTS assay for small molecule agonists of androgen receptor signaling (AID 588515; active means well fitted curve in the direction sought with a large enough effect in the signal ratio, with a control signal flat; inconclusive means small, poorly fitted or top-dose-only effect, or effect the other way, or a change in a side signal; inactive means no such curve, though single readings can be large or run the other way; the % refers to the signal ratio; further: on the % scale 0 is the no-effect control and ±100 the full control effect); details: AR-UAS-bla HEK293, beta-lactamase ratio, agonist 16 h; stronger effect = higher value
Procedure, shortened: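 EC50 and efficacy came from Hill fits of titrations (up to 92 uM) normalized to 30 nM R1881 as 100% and DMSO as 0%. Compound exposure was 16 h at 37 C on AR-UAS-bla HEK293 cells, with a 405/460/530 nm CCF4 fluorescence read.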

[14] = biological target: Androgen receptor (Homo sapiens) (UniProt P10275); assay: qHTS assay for small molecule antagonists of androgen receptor signaling (AID 588516; active means well fitted curve in the direction sought with a large enough effect in the signal ratio, with a control signal flat, not every such curve was filed as active; inconclusive means small, poorly fitted or top-dose-only effect, or effect the other way, or a change in a side signal; inactive means no such curve, though single readings can be large or run the other way; the % refers to the signal ratio; further: on the % scale 0 is the no-effect control and ±100 the full control effect); details: AR-UAS-bla HEK293, beta-lactamase ratio, antagonist mode, 16 h; series mostly up to 76.8 µM
Procedure, shortened: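 Cells were plated and incubated 5 h, compounds added in titration, then R1881 (10 nM final) as agonist. After 16 h at 37 C, CCF4 substrate was loaded for 2 h at room temperature and fluorescence measured.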

[15] = biological target: Bile acid receptor (Homo sapiens) (UniProt Q96RI1); assay: qHTS assay for small molecule antagonists of farnesoid X receptor signaling (AID 588526); details: HEK293T FXR-UAS-bla, beta-lactamase ratio, antagonist mode; series mostly up to 76.7 µM; further: on the % scale 0 is the no-effect control and ±100 the full control effect
Procedure, shortened: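 Beta-lactamase reporter antagonist mode: HEK293T FXR-UAS-bla cells, titrated compound, CDCA stimulation, 16 h 37 C, CCF4 dye 2 h RT. Data normalized to CDCA 50 uM and DMSO; Hill-fit IC50.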

[16] = qHTS assay for small molecule antagonists of peroxisome proliferator-activated receptor delta signaling (AID 588535; active means well fitted inhibition curve with a large enough effect in the signal ratio, with a control signal flat, not every such curve was filed as active; inconclusive means small, poorly fitted or top-dose-only effect, or effect the other way, or a change in a side signal; inactive means no such curve, though single readings can be large or run the other way; the % refers to the signal ratio;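 on max response: cells co-treated with a PPAR-delta agonist as stimulator during compound exposure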); details: HEK293T PPARd-UAS-bla, beta-lactamase FRET ratio, 18 h; 460 nm channel
Procedure, shortened: (§1)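 HEK293T PPAR-delta-UAS-bla cells, 4000/well, 2% charcoal/dextran FBS; 5 h 37 C; cpd titration; 18 h 37 C; CCF4 2 h RT; FI 460/530 nm; Hill fit → IC50, efficacy.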

[17] = biological target: Peroxisome proliferator-activated receptor delta (Homo sapiens) (UniProt Q03181); assay: as above; details: HEK293T PPARd-UAS-bla, beta-lactamase FRET ratio, 18 h; series mostly up to 76.7 µM
Procedure, shortened: as §1

[18] = biological target: Thyroid hormone receptor beta (Homo sapiens) (UniProt P10828); assay: qHTS assay for small molecule agonists of thyroid hormone receptor beta signaling (AID 588545); details: TR-UAS-bla GripTite HEK 293, beta-lactamase ratio, agonist mode, 18 h, percent of T3 response, DMSO as zero; series mostly up to 76.7 µM;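 further: 0% = DMSO only and 100% = 10 nM T3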
Procedure, shortened: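 Stimulation of a TR-driven beta-lactamase reporter was quantified in GripTite HEK 293 cells. Compound series ran for 18 hrs; curves were normalized to T3 and DMSO controls and fitted to yield EC50.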

Chain of Retinoic acid receptor RXR-alpha (Homo sapiens) (P19793 whole entry, looked up): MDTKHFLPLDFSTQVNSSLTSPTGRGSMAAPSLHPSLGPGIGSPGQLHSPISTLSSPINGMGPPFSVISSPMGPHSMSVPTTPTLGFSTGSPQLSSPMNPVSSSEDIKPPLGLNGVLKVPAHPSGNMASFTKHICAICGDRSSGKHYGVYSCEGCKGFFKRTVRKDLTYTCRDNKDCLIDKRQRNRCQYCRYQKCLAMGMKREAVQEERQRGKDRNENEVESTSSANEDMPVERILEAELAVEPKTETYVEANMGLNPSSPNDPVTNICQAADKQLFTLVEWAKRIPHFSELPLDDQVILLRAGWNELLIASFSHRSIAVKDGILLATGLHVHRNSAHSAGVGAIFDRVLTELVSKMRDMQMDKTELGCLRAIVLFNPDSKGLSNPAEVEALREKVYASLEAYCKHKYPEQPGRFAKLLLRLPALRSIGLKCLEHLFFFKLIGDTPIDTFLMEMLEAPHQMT
Chain of Thyroid hormone receptor beta (Homo sapiens) (P10828 whole entry, looked up): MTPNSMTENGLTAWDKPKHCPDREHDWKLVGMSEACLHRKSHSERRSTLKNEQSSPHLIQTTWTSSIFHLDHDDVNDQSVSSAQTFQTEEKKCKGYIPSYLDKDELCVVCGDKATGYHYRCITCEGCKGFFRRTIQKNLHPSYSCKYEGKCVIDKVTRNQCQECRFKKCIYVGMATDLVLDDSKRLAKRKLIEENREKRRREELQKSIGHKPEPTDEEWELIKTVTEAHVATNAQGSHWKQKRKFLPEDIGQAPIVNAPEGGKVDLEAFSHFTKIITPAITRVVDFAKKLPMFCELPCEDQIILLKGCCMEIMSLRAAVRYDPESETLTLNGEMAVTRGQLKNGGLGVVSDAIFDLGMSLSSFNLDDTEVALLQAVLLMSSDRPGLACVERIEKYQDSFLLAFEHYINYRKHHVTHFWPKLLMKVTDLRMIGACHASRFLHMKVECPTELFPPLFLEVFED
Chain of Ubiquitin carboxyl-terminal hydrolase 1 (Homo sapiens) (O94782 whole entry, looked up): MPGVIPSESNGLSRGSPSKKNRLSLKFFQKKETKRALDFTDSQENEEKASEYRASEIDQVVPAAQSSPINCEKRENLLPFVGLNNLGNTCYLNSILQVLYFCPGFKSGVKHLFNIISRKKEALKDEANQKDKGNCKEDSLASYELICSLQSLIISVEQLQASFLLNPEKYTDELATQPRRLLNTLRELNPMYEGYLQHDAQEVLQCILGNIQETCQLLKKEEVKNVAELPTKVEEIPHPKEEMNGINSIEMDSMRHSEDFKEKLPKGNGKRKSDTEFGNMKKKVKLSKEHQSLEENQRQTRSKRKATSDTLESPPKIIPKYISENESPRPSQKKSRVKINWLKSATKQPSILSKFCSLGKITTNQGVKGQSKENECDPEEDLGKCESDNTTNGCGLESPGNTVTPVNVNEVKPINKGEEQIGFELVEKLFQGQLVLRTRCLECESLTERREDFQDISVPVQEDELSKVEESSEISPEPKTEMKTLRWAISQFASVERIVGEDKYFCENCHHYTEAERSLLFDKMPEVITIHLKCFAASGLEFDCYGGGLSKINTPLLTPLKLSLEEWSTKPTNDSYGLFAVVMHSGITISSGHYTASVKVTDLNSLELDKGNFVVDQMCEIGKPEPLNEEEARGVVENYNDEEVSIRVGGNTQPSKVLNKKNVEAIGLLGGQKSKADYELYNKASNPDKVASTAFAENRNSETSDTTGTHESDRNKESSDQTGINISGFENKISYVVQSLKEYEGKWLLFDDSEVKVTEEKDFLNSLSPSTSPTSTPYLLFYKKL
Chain of Bile acid receptor (Homo sapiens) (Q96RI1 whole entry, looked up): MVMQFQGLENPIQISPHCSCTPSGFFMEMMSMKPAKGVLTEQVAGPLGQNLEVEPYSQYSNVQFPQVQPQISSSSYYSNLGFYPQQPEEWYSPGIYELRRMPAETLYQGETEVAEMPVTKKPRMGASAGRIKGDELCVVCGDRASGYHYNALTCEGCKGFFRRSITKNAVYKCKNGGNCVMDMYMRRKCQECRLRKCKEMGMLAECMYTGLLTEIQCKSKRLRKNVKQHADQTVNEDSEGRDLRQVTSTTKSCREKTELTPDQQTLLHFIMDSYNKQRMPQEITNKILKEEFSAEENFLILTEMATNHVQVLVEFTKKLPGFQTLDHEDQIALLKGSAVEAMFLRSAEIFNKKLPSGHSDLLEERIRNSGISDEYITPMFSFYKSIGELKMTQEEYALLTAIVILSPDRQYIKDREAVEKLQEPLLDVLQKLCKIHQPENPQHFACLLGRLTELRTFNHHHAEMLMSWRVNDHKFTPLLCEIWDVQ
Chain of Peroxisome proliferator-activated receptor gamma (Homo sapiens) (P37231 whole entry, looked up): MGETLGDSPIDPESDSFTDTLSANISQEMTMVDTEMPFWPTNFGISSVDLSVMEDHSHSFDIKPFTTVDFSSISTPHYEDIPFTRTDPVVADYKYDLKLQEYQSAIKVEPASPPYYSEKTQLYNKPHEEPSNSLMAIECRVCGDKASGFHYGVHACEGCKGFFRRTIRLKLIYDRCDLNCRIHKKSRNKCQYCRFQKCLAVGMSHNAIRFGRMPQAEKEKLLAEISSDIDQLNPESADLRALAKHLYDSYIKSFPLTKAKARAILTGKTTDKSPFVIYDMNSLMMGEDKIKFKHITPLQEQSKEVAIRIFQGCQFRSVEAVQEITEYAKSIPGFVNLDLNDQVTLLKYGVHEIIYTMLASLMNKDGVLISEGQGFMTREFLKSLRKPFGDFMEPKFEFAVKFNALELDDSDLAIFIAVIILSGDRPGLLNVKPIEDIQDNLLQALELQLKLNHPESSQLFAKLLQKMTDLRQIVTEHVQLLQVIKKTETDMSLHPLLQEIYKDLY
Chain of Glucocorticoid receptor (Homo sapiens) (P04150 whole entry, looked up): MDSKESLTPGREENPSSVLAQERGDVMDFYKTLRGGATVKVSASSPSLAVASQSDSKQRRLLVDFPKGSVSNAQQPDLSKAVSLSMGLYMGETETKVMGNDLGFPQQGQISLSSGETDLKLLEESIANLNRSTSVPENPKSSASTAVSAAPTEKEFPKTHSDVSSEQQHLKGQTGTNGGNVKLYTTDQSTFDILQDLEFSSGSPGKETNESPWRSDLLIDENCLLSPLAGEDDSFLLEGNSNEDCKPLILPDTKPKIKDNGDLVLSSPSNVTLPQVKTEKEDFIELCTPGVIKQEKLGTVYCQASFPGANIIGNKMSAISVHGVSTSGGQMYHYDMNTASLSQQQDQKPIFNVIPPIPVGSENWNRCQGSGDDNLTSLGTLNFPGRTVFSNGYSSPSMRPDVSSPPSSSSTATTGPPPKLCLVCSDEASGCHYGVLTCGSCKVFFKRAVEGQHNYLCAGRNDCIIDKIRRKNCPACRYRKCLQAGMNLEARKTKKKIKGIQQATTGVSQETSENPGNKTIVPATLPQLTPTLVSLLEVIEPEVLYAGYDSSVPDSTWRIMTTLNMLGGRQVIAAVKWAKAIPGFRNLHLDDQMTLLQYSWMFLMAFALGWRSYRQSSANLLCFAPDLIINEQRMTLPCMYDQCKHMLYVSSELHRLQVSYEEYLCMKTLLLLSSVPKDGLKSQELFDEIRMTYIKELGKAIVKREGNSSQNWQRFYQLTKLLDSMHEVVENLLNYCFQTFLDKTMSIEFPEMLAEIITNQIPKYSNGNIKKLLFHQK
Chain of Vitamin D3 receptor (Homo sapiens) (P11473 whole entry, looked up): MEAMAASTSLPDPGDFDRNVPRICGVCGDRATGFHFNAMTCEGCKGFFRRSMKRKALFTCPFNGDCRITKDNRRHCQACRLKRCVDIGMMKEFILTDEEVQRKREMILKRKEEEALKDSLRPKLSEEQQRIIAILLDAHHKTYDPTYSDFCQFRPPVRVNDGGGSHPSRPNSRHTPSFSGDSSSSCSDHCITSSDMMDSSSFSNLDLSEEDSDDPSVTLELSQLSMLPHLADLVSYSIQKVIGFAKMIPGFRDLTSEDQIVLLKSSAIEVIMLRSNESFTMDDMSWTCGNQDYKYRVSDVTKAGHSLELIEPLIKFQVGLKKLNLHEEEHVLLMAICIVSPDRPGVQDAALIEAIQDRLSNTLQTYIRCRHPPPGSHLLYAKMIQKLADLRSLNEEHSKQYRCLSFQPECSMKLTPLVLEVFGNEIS
Chain of Estrogen receptor (Homo sapiens) (P03372 whole entry, looked up): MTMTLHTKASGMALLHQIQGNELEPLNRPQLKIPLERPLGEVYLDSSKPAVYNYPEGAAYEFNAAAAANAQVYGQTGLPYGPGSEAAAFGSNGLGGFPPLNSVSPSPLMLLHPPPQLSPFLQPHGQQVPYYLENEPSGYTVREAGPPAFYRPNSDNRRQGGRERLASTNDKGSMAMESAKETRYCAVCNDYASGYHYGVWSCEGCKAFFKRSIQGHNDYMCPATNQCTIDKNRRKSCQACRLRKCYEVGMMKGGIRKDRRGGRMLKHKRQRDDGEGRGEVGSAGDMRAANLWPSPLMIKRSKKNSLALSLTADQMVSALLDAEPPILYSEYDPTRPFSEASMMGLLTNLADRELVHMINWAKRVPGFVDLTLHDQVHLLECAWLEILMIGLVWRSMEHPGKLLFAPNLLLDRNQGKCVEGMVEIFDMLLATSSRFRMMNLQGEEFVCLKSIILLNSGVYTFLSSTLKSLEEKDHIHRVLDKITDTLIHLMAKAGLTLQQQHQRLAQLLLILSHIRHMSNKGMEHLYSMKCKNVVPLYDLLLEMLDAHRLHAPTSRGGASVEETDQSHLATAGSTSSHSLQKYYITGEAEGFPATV
Chain of Peroxisome proliferator-activated receptor delta (Homo sapiens) (Q03181 whole entry, looked up): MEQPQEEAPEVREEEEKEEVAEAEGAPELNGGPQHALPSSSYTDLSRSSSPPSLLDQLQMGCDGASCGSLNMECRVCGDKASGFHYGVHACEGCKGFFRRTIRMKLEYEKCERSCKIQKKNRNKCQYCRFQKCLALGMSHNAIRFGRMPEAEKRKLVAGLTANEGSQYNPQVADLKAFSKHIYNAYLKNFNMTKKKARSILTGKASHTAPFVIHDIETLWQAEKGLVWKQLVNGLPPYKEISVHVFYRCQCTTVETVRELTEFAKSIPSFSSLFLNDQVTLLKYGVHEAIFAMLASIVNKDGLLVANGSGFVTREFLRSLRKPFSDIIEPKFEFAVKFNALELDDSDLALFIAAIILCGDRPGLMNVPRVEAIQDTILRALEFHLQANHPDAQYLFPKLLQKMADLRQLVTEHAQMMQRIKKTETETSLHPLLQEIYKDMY

CN1CC[C@@]2(C)c3cc(O)ccc3N(C)C12 (stereo not given in full)
active: Potency [1] 28.2 µM

CC(N)c1cccc(Cl)c1Cl (stereo not given)
inactive: Potency [1]

ClCC1CO1 (stereo not given)
inactive: Potency [2] | Potency [3] | Potency [4] | activation [5] -9.3% | Potency [6] | outcome [7] | Potency [8] | outcome [9] | Potency [11]
-5.61%: max response [12]
-12.3%: max response [10]

O=C1CCO1
-9.31%: max response [12]
13.3%: max response [16]
-0.599%: max response [10]
inactive: Potency [2] | Potency [3] | Potency [4] | activation [13] 25.6% | outcome [14] | Potency [15] | activation [5] -0.359% | Potency [6] | outcome [17] | outcome [7] | Potency [8] | outcome [9] | Potency [11] | outcome [18]

CCCCCCCCOC(=O)c1ccccc1C(=O)OCCCCCCCC
-8.04% and -12.9%: max response [12]
13.7% and -2.08%: max response [16]
-12.6% and -10.6%: max response [10]
inactive: Potency [2] | Potency [3] | activation [13] 20.2% and 9.55% | outcome [14] | Potency [15] | outcome [17] | outcome [7] | Potency [8] | outcome [9] | Potency [11] | outcome [18]

O=CC=O
-3.86%: max response [10]
inactive: Potency [2] | Potency [3] | Potency [4] | activation [13] 7.81% | outcome [14] | activation [5] -1.86% | Potency [6] | outcome [7] | Potency [11] | outcome [18]
5.31%: max response [12]

COc1ccc2c(c1)[C@@]13CCCC[C@H]1[C@@H](C2)NCC3
inactive: Potency [1]

O=C(NCNC(=O)NC1C(=O)NC(=O)N1CO)NC1C(=O)NC(=O)N1CO (stereo not given)
0.0503%: max response [10]
inactive: Potency [2] | activation [13] 0.237% | Potency [15] | activation [5] -2.2% | Potency [6] | outcome [17] | outcome [7] | Potency [8] | Potency [11] | outcome [18]
13.7%: max response [16]
-13%: max response [12]

CCCCCCCCCCCCCC(=O)O[C@@H]1[C@@H](C)[C@@]2(O)[C@@H](C=C(CO)C[C@@]3(O)C(=O)C(C)=C[C@@H]23)C2C(C)(C)[C@@]21OC(C)=O (stereo not given in full)
inactive: Potency [1]

S=C=S
inactive: Potency [2] | Potency [3] | Potency [4] | activation [5] 1.7% | Potency [6] | outcome [7] | outcome [9] | Potency [11] | outcome [18]
-8.84%: max response [12]
-8.91%: max response [10]

ClC(Cl)(Cl)Cl
inactive: Potency [2] | Potency [3] | Potency [4] | Potency [15] | outcome [17] | outcome [7] | Potency [8] | outcome [9] | Potency [11] | outcome [18]
-0.129%: max response [12]
30.1%: max response [16]
-19.2% and -11.8%: max response [10]

CC(C)Nc1ccc(Nc2ccccc2)cc1
active: Potency [3] 22.4 µM [inconclusive]
inactive: Potency [2] | Potency [4] | outcome [9] | outcome [18]
